This note sets out measurements from PubChem BioAssay.

Test [1] can be described thus: E. coli DRC41 culture turbidity changes, primary screen, E. coli filamentation inducer project, strain DRC41, OD650, 48 h (AID 1152).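 Note: E. coli MC1000 strain DRC41 lacking acrAB efflux pump and sulA.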 The conditions noted are these: E. coli DRC41 (acrAB sulA), higher = more signal, called active from +8 up or from −8 down.
Test [2] can be described thus: small-molecule binders of probe aLefty1, primary screen, biochemical, small-molecule microarray, 635/667 nm fluorescence (AID 1153).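 Note: score merges spot fluorescence with signal-to-noise ratio from the scanned slide images.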 The conditions noted are these: higher = more signal.
A short description of test [3]: PSAC antagonists in infected red cells, primary screen, cell-based, P. falciparum Indochina, OD700, 1 h (AID 1154). The conditions noted are these: P. falciparum Indochina infected RBC osmotic lysis, higher = more signal, called active from +8 up or from −8 down.
The nature of test [4]: PSAC antagonists in infected red cells, primary screen, cell-based, P. falciparum Indochina, OD700, 2 h (AID 1155).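 Note: lysis reports solute entry through the parasite surface anion channel PSAC; channel blockers reduce lysis of infected cells.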 The settings on record: P. falciparum Indochina infected erythrocytes, osmotic lysis OD700; higher = more signal, called active from +8 up or from −8 down.
A short description of test [5]: osmotic lysis modulators in infected erythrocytes, primary screen, PSAC antagonist project, cell-based, P. falciparum Indochina, OD700, 3 h (AID 1156). The settings on record: higher = more signal, called active from +8 up or from −8 down.
Test [6] in a line: PSAC antagonists in infected red cells, primary screen, cell-based, P. falciparum Indochina, OD700, 18 h (AID 1157). The conditions noted are these: P. falciparum Indochina infected erythrocytes, osmotic lysis OD700, 18 h; higher = more signal, called active from +8 up or from −8 down.
Test [7] can be described thus: modulators of S6 phosphorylation in cells, primary screen, cell-based, A549, cytoblot, luminescence, serum-stimulated (AID 1158).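 Note: serum-stimulated A549 lung adenocarcinoma cells; signal is phosphorylated S6 detected by cytoblot immunostaining with HRP secondary.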 The settings on record: A549 phospho-S6 cytoblot, 5 h, higher = more signal.
The target in test [8] is NADPH oxidase 2 (Homo sapiens) (UniProt P04839). The test can be described thus: NOX2-dependent H2O2 signal modulators, primary screen, NOX inhibitor project, cell-based, HEK293-NOX2, PMA-stimulated, Amplex Red fluorescence (AID 1159). Note: test concentration not given here. The settings on record: 45 min, higher = more signal, called active from +8 up or from −8 down.
Test [9] concerns the target NADPH oxidase 4 (Homo sapiens) (UniProt Q9NPH5). In words: NOX4-dependent H2O2 signal modulators, primary screen, NOX inhibitor project, cell-based, HEK293-NOX4, tetracycline-induced, Amplex Red fluorescence (AID 1160). The settings on record: 45 min, higher = more signal, called active from +8 up or from −8 down.
Test [10] deals with NADPH oxidase 5 (Homo sapiens) (UniProt Q96PH1). In words: NOX5-dependent H2O2 signal modulators, primary screen, NOX inhibitor project, cell-based, HEK293-NOX5, Amplex Red fluorescence (AID 1161). The settings on record: HEK293-NOX5, ionomycin, 45 min, higher = more signal.

The source made the active and inactive calls.

NADPH oxidase 4 (Homo sapiens), sequence (Q9NPH5 whole entry, looked up): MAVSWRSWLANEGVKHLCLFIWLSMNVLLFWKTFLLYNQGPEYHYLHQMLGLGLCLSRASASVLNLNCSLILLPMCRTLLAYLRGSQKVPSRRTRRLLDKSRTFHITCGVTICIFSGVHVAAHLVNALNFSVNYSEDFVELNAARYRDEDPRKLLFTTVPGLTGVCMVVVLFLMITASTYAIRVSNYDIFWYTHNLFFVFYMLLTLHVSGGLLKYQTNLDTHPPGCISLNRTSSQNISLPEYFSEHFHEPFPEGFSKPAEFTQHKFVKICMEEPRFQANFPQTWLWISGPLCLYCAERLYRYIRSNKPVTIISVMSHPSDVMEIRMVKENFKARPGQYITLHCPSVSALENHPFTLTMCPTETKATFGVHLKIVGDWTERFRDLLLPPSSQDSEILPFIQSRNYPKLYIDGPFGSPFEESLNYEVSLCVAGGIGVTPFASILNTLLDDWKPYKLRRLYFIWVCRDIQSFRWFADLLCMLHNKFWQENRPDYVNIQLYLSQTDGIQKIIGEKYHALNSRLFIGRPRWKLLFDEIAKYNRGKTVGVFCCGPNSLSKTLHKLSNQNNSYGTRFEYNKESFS
NADPH oxidase 5 (Homo sapiens), sequence (Q96PH1 whole entry, looked up): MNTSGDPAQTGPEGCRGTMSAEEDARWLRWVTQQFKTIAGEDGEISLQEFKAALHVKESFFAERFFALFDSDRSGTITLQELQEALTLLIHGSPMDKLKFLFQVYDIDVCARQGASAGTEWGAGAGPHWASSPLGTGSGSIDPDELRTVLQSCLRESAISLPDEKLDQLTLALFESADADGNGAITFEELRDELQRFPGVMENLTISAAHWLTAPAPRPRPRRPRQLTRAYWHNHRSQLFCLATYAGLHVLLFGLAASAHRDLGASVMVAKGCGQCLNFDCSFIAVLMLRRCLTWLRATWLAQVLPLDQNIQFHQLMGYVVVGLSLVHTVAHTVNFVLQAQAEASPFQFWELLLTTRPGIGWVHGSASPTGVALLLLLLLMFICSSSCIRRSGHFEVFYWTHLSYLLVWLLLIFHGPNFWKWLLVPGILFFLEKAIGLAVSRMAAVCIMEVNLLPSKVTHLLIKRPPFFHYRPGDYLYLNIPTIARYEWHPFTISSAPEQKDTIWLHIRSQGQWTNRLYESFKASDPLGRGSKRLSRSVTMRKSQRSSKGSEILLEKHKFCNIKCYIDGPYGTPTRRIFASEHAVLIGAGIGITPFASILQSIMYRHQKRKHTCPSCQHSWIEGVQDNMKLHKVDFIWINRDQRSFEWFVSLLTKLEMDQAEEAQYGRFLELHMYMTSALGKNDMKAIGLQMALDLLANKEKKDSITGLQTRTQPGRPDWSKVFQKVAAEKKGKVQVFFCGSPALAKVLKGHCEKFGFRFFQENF
NADPH oxidase 2 (Homo sapiens), sequence (P04839 whole entry, looked up): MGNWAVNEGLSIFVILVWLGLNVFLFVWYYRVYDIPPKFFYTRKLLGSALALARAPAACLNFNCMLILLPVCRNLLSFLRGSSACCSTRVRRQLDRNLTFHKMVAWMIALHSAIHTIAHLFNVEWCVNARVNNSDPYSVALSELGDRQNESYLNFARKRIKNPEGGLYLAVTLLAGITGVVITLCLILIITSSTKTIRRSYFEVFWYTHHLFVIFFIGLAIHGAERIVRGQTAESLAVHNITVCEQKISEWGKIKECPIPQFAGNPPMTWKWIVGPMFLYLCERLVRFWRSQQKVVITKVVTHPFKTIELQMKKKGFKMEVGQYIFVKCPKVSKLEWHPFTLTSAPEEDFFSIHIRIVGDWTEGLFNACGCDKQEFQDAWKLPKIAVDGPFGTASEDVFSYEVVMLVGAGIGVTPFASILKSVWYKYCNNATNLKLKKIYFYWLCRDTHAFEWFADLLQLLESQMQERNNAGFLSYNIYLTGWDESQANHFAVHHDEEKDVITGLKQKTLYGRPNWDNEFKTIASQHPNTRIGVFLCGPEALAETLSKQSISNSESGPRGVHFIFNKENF

Regarding `CCC[C@@H]1C[C@@]1(CCC)[C@@H](NC(=O)c1ccco1)c1ccc(Cl)cc1`, the z-score was -1.37 (inactive) in test [1]; 1.85 (inactive) in test [3]; 0.238 (inactive) in [4]; 0.425 (inactive) in test [5]; 0.469 (inactive) in [6]; -0.0915 in [7]. Also, the z-score in test [8] was -1.46 (inactive); in [9], -3.83 (inactive); in [10], -0.796. In test [2], the composite z-score was -0.0035.

Regarding `CC(C)CCC[C@@H](C)[C@H]1CC[C@@]2(C)C3=C(CC[C@]12C)[C@@]1(C)CC[C@H](OC(=O)c2ccc(N)cc2)C(C)(C)C1CC3` (stereo not given in full), the z-score in [1] was 3.27 (inactive); in [3], -1.05 (inactive); in [4], -1.26 (inactive); in test [5], -0.492 (inactive); in test [6] it was -2.86 (inactive); in test [7], 1.93. The results for the z-score in test [8], in test [9] and in [10] were -0.759 (inactive), 0.253 (inactive) and 0.807, respectively. The composite z-score in test [2] is -0.278.

Turning to `O=C1C2C=CC(C(O)c3cccc4ccccc34)N(Nc3ccccc3)C2C(=O)N1c1ccccc1` (stereo not given), the z-score was -0.692 (inactive) in test [1]; 8.49 (active) in [3]; 2.06 (inactive) in test [4]; 0.214 (inactive) in test [5]; 1.41 (inactive) in test [6]; -0.594 in [7]. Further, the z-score in [8] was -0.627 (inactive); in test [9] it was -3.83 (inactive); in test [10] it was -3.17. Moreover, the composite z-score in test [2] came out at 0.528.

As to `C[N+](C)(C)CCCC[C@@H]1NC(=O)[C@H]2C[C@@H](C(=O)NCCCCCCN)[C@@H](c3cccc(OCCO)c3)N2C1=O`, the z-score is -0.0261 (inactive) in test [1]; 1.19 (inactive) in test [3]; 0.156 (inactive) in test [4]; 3.3 (inactive) in [5]; 0.0792 (inactive) in [6]; -0.161 in test [7]. The figures for the z-score in test [8], in test [9] and in test [10] were 1.12 (inactive), 0.64 (inactive) and 1.58, respectively. The same compound came in with a composite z-score in [2] of 1.29.

As for `CC(C)(C)N1CC=CC23O[C@@H]4C=CCCOC(=O)C4[C@H]2C(=O)N(CCCO)[C@@H]3C1=O` (stereo not given in full), the z-score is 0.471 (inactive) in test [1]; 0.595 (inactive) in test [3]; -1.01 (inactive) in test [4]; 0.79 (inactive) in [5]; -1.49 (inactive) in test [6]; 0.682 in test [7]. In addition, the z-score is -2.85 (inactive) in [8], -2.02 (inactive) in [9] and -0.648 in [10]. In test [2], this compound gave a composite z-score of -0.289.

Take `CC(C)c1ccc(NN2C(C(O)c3cccs3)C=CC3C(=O)N(c4ccccc4)C(=O)C32)cc1` (stereo not given): the z-score in test [1] was -1.5 (inactive); in test [3] it was 3.11 (inactive); in test [4] it was 0.962 (inactive); in test [5], 0.566 (inactive); in test [6], 0.899 (inactive); in test [7] it was -1.16. Further, the z-score was -1.11 (inactive) in test [8], -3.51 (inactive) in [9] and -2.9 in test [10]. In [2], the composite z-score was determined as 0.498.

For the compound `COC(=O)C(CC#Cc1ccc2c(c1)[C@]1(C(=O)N2)[C@H](c2ccccc2OCCO)N2[C@H](c3ccccc3)[C@H](c3ccccc3)OC(=O)[C@H]2[C@@H]1C(=O)Nc1nc2ccccc2s1)C(=O)OC`, the z-score in [1] is -1.2 (inactive); in test [3], 4.68 (inactive); in [4], 1.71 (inactive); in test [5], 0.103 (inactive); in test [6], 1.77 (inactive); in [7], 0.334. For the same compound, the z-score is 1.04 (inactive) in test [8], 0.517 (inactive) in test [9] and 0.545 in test [10]. The composite z-score in [2] was 0.361.

`C=CCOc1ccc([C@@H]2CC=C(C(=O)OCC)[C@H](c3cccc(Br)c3)N2S(=O)(=O)c2ccc(C)cc2)cc1`: the z-score in test [1] is 0.251 (inactive); in [3] it was 0.652 (inactive); in [4], -0.384 (inactive); in test [5], -0.864 (inactive); in test [6] it was -2.24 (inactive); in test [7], 1.11. Besides, the z-score in [8] was 0.629 (inactive); in test [9] it was 0.399 (inactive); in test [10], -0.0171. The composite z-score in test [2] was -0.012.

Regarding `COc1ccc([Si](C)(C)[C@@H]2[C@@H](CCO)O[C@]3(C(=O)N(Cc4ccc(N5C(=O)c6ccccc6Oc6ccccc65)cc4)c4ccccc43)[C@H]2C)cc1`, the z-score in [1] was -0.572 (inactive); in test [3], 3.28 (inactive); in test [4], 1.99 (inactive); in test [5], -1.14 (inactive); in test [6], 1.26 (inactive); in test [7], 0.0148. For the same compound, the z-score is 0.0702 (inactive) in [8], 1.63 (inactive) in test [9] and 2.29 in test [10]. For the same compound, the composite z-score in test [2] amounted to 0.0496.

Regarding `C=CCNC(=O)[C@@H]1[C@H]2C(=O)O[C@H](c3ccccc3)[C@H](c3ccccc3)N2[C@H](c2ccc(O)cc2)[C@@]12C(=O)Nc1ccc(C#CCCO)cc12`, the z-score in test [1] was 1.79 (inactive); in test [3], 2.1 (inactive); in [4], -0.785 (inactive); in test [5] it was -0.534 (inactive); in test [6], -1.86 (inactive); in test [7], 0.727. Further, the z-score is 0.422 (inactive) in test [8], -0.449 (inactive) in [9] and 0.425 in test [10]. Further, the composite z-score in test [2] is -0.495.

In the case of `C[C@@]1([C@@H](NC(=O)c2cccs2)c2ccc(-c3ccccc3)cc2)C[C@H]1C1CCCCC1`, the z-score was -1.79 (inactive) in test [1]; 1.41 (inactive) in test [3]; -0.427 (inactive) in test [4]; 1.13 (inactive) in [5]; -1.34 (inactive) in [6]; 2.17 in test [7]. The z-score in [8] is -4.07 (inactive); in [9], -4.4 (inactive); in test [10], -1.59. The composite z-score in test [2] came out at 0.371.
